The text below walks through data of PubChem BioAssay AID504332 (National Center for Advancing Translational Sciences (NCATS), 2011).

Among all 350,000 compounds or so, about 31,000 (8.9%) were called active. About 15% were inconclusive and are not listed. Calls come from the whole dose curve; as a rule, active = well fitted inhibition curve with a large enough effect; inconclusive = small, poorly fitted or top-dose-only effect; inactive = no such curve, though single readings can be large or run the other way. Many of the other results were omitted from the sample, so actives are more common in it than they were.
% is set by controls: 0 for no effect and ±100 for the full control effect; potency is the fitted concentration of half-maximal effect.

For the assay, the target named is Histone-lysine N-methyltransferase EHMT2 (Homo sapiens) (UniProt Q96KQ7). The assay can be described thus: qHTS Assay for Inhibitors of Histone Lysine Methyltransferase G9a. Note: nearly all actives have a fitted effect of over 75% in size. The following applies: G9a H3K9 monomethylation, AlphaScreen, 2 h; series mostly up to 59 µM; activity, negative = inhibition: at the top concentration. The gist of the method: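 Quantitative HTS format: methyltransferase activity on a biotin-tagged H3K9 peptide is measured by AlphaScreen, using a rabbit anti-monomethyl-H3K9 antibody with streptavidin donor and anti-IgG acceptor beads. Final levels are 20 nM enzyme, 500 nM peptide, 20 uM SAM; 2 h RT.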
Sequence of Histone-lysine N-methyltransferase EHMT2 (Homo sapiens) (Q96KQ7 913-1193 limits assumed): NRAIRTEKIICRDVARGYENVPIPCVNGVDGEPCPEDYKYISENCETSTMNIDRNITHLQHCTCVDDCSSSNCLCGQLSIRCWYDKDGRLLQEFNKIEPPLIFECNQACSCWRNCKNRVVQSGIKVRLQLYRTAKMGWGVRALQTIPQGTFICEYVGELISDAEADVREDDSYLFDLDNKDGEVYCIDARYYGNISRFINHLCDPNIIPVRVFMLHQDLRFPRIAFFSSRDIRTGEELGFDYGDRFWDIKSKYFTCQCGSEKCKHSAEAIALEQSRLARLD
On the technique in general: In qHTS, concentration-response curves come from the screen itself.
In the case of `COc1cccc(CNC(=O)c2ccc3c(c2)N(Cc2ccc(C(F)(F)F)cc2)C(=O)c2ccccc2S3)c1OC`, the “activity, negative = inhibition” value is -7.77% (inactive). In the case of `Oc1c(C(c2ccccc2Cl)N2CCOCC2)sc2nc(-c3ccco3)nn12` (stereo not given), the “activity, negative = inhibition” value was -31.5% (inactive). For `O=C(CSc1ccc(-c2ccco2)nn1)NCc1ccc2c(c1)OCO2`, the Potency was 31.6 µM (active). Take `O=C(Nc1ccc(OC(F)(F)F)cc1)c1cc2c(=O)n3ccccc3nc2s1`: the “activity, negative = inhibition” value is -27.2% (inactive).

Take `Cc1cccc(N(Cc2ccccc2)C(=O)c2cc(S(=O)(=O)N3CCOCC3)ccc2F)c1`: the “activity, negative = inhibition” value is -26.9% [at 102 µM] (inactive).

As for `CCCCCn1c(CCCNC(=O)c2ccccc2OC)nc2ccccc21`, the “activity, negative = inhibition” value is -4.32% (inactive).

For the molecule `Cc1ccc(CNC(=O)CCc2c(C)nn(-c3ccc(N4CCCC4)nn3)c2C)cc1`, the “activity, negative = inhibition” value is 18.4% (inactive).

As for `CC(=O)NC(=S)NNC(=O)c1ccc(Br)cc1`, the Potency is 8.91 µM (active). Regarding `COc1cccc(C2=CC(=O)C[C@H](c3ccc(F)cc3)C2)c1OC`, the activity, negative = inhibition is -9.38% [at 0.501 µM] (inactive). On to `Cc1ccc(/C=C/C(=O)OCC(=O)NCc2ccc(Cl)cc2)o1`, for which the activity, negative = inhibition was -2.38% [at 2.33 µM] (inactive). As to `O=S(=O)(O)Oc1c[nH]c2ccccc12`, the Potency was 2.51 µM (active). For `Cc1cc(C)cc(NC(=O)CSc2nc(=O)n(CCN3CCOCC3)c3c2CCC3)c1`, the “activity, negative = inhibition” value was -2.62% (inactive). Consider `Cc1cc2c(c(=O)n1Cc1ccccc1)C1O[C@](CCCCN3C(=O)c4ccccc4C3=O)(Cc3ccccc31)O2`, for which the “activity, negative = inhibition” value is -0.249% [at 2.33 µM] (inactive). The same measure, in the same setting: to `CCOC(=O)c1cccc(NC(=O)CCc2nnc3ccc(N4CCOCC4)nn23)c1` belongs 21.6% [at 102 µM] (inactive); to `COc1ccc(C(=O)Nc2ccccc2C(=O)N/N=C/c2ccccc2OC)cc1`, 14.1% [at 0.501 µM] (inactive). For the molecule `COc1cccc(C(=O)OCC(=O)c2[nH]c(C)c(C(C)=O)c2C)c1`, the “activity, negative = inhibition” value was -42.2% [at 12.7 µM] (inactive).

Regarding `O=C(Nc1ccc2ccccc2c1)/C(=C/c1cccc(Br)c1)NC(=O)c1ccco1`, the “activity, negative = inhibition” value was 11.4% [at 102 µM] (inactive). Consider `COC(=O)c1ccc(OCC(=O)NC(C)(C)C)cc1`, for which the “activity, negative = inhibition” value was 4.75% [at 102 µM] (inactive). `CCN(CC)c1ccc(NC(=O)CN2CCN(c3ccccn3)CC2)cc1`: the Potency was 44.7 µM (active). For the molecule `CCc1cccc(NC(=O)c2cc(-c3ccccc3)n[nH]2)c1`, the “activity, negative = inhibition” value is -26.5% (inactive). As for `C[C@H](NC(=O)c1ccccc1)C(=O)OCC(=O)c1c[nH]c2ccccc12`, the “activity, negative = inhibition” value is -6.84% (inactive). For `COc1ccc(-c2noc(CCCC(=O)NC3CCCC3)n2)cc1OC`, the Potency was 79.4 µM (active).

As to `Cc1ccc(Cl)cc1NC(=O)C(C)n1nnc2sc(-c3ccccc3)cc2c1=O` (stereo not given), the Potency is 1.12 µM (active). Consider `COc1ccc(NC(=O)CSc2nccn2Cc2ccc3c(c2)OCO3)cc1`, for which the “activity, negative = inhibition” value is -12.2% (inactive).

`CC(C)(C)C(=O)NCCCNc1ccc([N+](=O)[O-])cc1`: the “activity, negative = inhibition” value is -3.86% (inactive). As to `COc1ccc(CCNc2nc(-c3ccc(F)cc3)cc(C(F)(F)F)n2)cc1OC`, the “activity, negative = inhibition” value is 24.8% (inactive). With `COc1cc(CNC(=O)c2cc3n(n2)CCCN(Cc2cccc(F)c2)C3=O)cc(OC)c1OC`, the “activity, negative = inhibition” value was 15.2% (inactive). As to `CC(C(=O)Nc1ccc(O)c(C(=O)O)c1)N1C(=O)/C(=C/c2cccs2)SC1=S` (stereo not given), the Potency was 35.5 µM (active). In the case of `Cn1c(=O)c2c(nc(Oc3ccc(C#N)cc3)n2Cc2ccc(Cl)cc2Cl)n(C)c1=O`, the “activity, negative = inhibition” value was 26.9% (inactive). As for `COc1ccc(OC)c(NC(=O)Cn2c(=O)n(Cc3ccccc3)c(=O)c3ccccc32)c1`, the “activity, negative = inhibition” value is -22.9% (inactive).

For `CN1CCN(S(=O)(=O)c2ccc(N3CCN(c4ccccc4O)CC3)c([N+](=O)[O-])c2)CC1`, the Potency was 39.8 µM (active). On to `COc1ccc2[nH]c(C(=O)N/N=C/c3cc(OC)c(OC)c(OC)c3)cc2c1`, for which the “activity, negative = inhibition” value is 10.8% [at 102 µM] (inactive).

On to `CCOC(=O)c1c(CNCc2ccccc2F)c2sc(C)cc2n1C`, for which the activity, negative = inhibition is 12% [at 12.7 µM] (inactive). Consider `Cn1c(N)c(C(=O)COC(=O)/C=C/c2cccc(C(F)(F)F)c2)c(=O)n(C)c1=O`, for which the activity, negative = inhibition was 28.8% [at 2.33 µM] (inactive). As to `COC(=O)c1ccc(CN2CCCC(C(=O)Nc3cccc(-n4cnnn4)c3)C2)cc1` (stereo not given), the activity, negative = inhibition is 6.29% [at 102 µM] (inactive).
